Where “and” joins values, the source holds several entries; their conditions need not be identical. Equal entries are not always repeated. About 83,000 compounds went through this panel and 20% of them were active in at least one assay; those are over-represented in the sample as a whole.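 For each line, cells grew in 96-well plates with the test compound present at a single concentration for 48 hours.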 Calls of active or inactive are those of the source.
system: UACC-62 melanoma; test: NCI-60 one-dose screen, 48 h (100 = growth as untreated, 0 = no growth, -100 = all killed); settings: 10 µM
Protocol: Growth inhibition of the UACC-62 human tumor cell line is measured as a screen for anti-cancer activity. Cells are grown in 96 well plates and exposed to the test compound for 48 hours. Compounds are tested at a single concentration, which is 10^-5 M for most compounds. The reported endpoint is percent growth (GI% or GIPRCNT), where numbers from 0 - 100% represent growth inhibition, and numbers from -100% - 0 represent cell death. For example, a value of 40 represents 60% growth inhibition. A value of 0 means no net growth occurred over the course of the experiment. A value of -40 indicates 40% of cells at the beginning of the experiment died by the end of the experiment. A value of -100 means all cells are dead at the end of the experiment.
NCI-60 Human Tumor Cell Lines Screen was performed using the standard one-dose NCI protocol, which is described in more detail at https://dtp.cancer.gov/discovery_development/nci-60/default.htm.
Compounds with GIPRCNT values below 10 were considered active. Activity score was based on GIPRCNT using the following formula: […]
Score is 0 for GIPRCNT values of 100 or above, 50 for GIPRCNT values of 0, and 100 for GIPRCNT values of -100.

Row | SMILES | growth
1 | CC1(C)OB(c2ccc(Cn3cc(F)c(=O)[nH]c3=O)cc2)OC1(C)C | 89.8% (inactive)

same assay, conditions: 10 µM unless noted

Row | SMILES | growth
2 | CC(C)C(=O)Nc1ccc([N+](=O)[O-])c(C(F)(F)F)c1 | 74.9% (inactive) and 80% (inactive)
3 | CC(=O)NC(Cc1ccccc1)C(=O)Oc1ccc2ccccc2c1 (stereo not given) | 98.8% (inactive) and 99.8% (inactive)
4 | COC(=O)c1ccc(NC(=O)O/N=C(\Cl)C(C)C)cc1 | -90.3% [100 µM] (active) and -100% [100 µM] (active)
5 | O=C(O)CSCc1nc2ccccc2[nH]1 | 93.9% (inactive)
6 | C[C@@H]1C[C@@H]2OC(=O)[C@]3(C)[C@H]2[C@@H](OC3(C)O)[C@]2(C)C(=O)C=C[C@@H]12 (stereo not given in full) | -84.2% [100 µM] (active) and -97.9% [100 µM] (active)
7 | O=C(Oc1cccc(OC(=O)c2ccccc2)c1)c1ccccc1 | 96.1% (inactive) and 100% (inactive)
8 | CCN(CC)CCNc1ccc(C)c2sc3ccccc3c(=O)c12 (tested in a mixture with another compound) | -68.8% (active) and -47.5% (active)
9 | CC1CCCC(=O)O1 (stereo not given) | 109% (inactive) and 101% (inactive)
10 | CN1C(=O)C(N=Nc2ccc([N+](=O)[O-])cc2)SC1=S (stereo not given) | 29.8% (inactive) and 38.4% (inactive)
11 | O=C(O)C1C2C=CC(C2)C1C(=O)O (stereo not given) | 89.8% (inactive) and 26.8% (inactive) and 104% (inactive)
12 | COC(=O)C(=O)C(C(=O)C(=O)Nc1ccccc1C(C)=O)c1nc2ccc(C(=O)c3ccccc3)cc2[nH]c1=O (stereo not given) | 48.7% [100 µM] (inactive) and 10.4% [100 µM] (inactive)
13 | CC1CC(=O)N(N(C)C)C(C#N)(C#N)C1(C#N)C#N (stereo not given) | -96.5% [100 µM] (active) and -97.6% [100 µM] (active)
14 | CCC(C)C1(C2CCCC2)NC(=O)NC1=O (stereo not given) | 95.5% (inactive) and 96.8% (inactive)
15 | O=C(Nc1ccc(Cl)cc1)c1cc2ccccc2cc1O | 28.3% (inactive) and 35.1% (inactive)
16 | CC1(C)Oc2ccc3c(=O)cc(-c4ccc(F)cc4)oc3c2C1C(=O)O (stereo not given) | 78.1% [100 µM] (inactive) and 87.8% [100 µM] (inactive)
17 | CC(=N/N=C/c1ccccn1)/C(C)=N/N=C(C)/C(C)=N/N=C(C)/C(C)=N/N=C(C)/C(C)=N\N=C\c1ccccn1 | 92.9% [100 µM] (inactive) and 85% [100 µM] (inactive)
18 | CCOC(=O)C(CNc1ccccc1)C(=O)OCC | 103% (inactive)
19 | CCN(CC)C(=O)c1cccnc1 | 105% (inactive)
20 | Oc1ccccc1C=NCC1CCC(CN=Cc2ccccc2O)CC1 (stereo not given) | 88.7% (inactive)

Row | SMILES | growth
21 | O=C1NC(N/N=C\c2ccccc2)=N/C1=C/c1ccc(Cl)cc1 | -9.96% [100 µM] (active) and 107% [100 µM] (inactive)
22 | N=C1N=C(N)CS1 | 100% (inactive)
23 | NNc1[nH]c(=S)[nH]c1C(N)=O | 98.3% [100 µM] (inactive) and 90.9% [100 µM] (inactive)
24 | O=C(CN1CCOCC1)N1CCOCC1 | 93.9% (inactive) and 96.6% (inactive)
25 | Nc1ncnc2c1ncn2C1CC(O)C(CO)O1 (stereo not given) | 104% (inactive) and 105% (inactive)
26 | CC(C)Oc1ccc2cc(-c3nn(CC4CCNCC4)c4ncnc(N)c34)ccc2c1 | -65.3% (active)
27 | CC(=O)C(/C=N/C(N)=O)=C(/C)O | 110% (inactive)
28 | Nc1ccc(N=Nc2ccc(S(=O)(=O)O)cc2)cc1S(=O)(=O)O | 104% (inactive) and 94.8% (inactive)
29 | COc1ccc(-c2nc3ccccc3c(=S)n2OC(C)=O)cc1 | -63.4% [25 µM] (active) and -95.7% [25 µM] (active)
30 | COc1cc2c(cc1-c1coc3cc(O)ccc3c1=O)OCO2 | 58.8% [100 µM] (inactive) and 55% [100 µM] (inactive)
31 | CN(C)c1ccc2nc3ccc(N)cc3[n+](-c3ccccc3)c2c1 | 17% (inactive) and 13.4% (inactive)
32 | Oc1nc(NCCc2ccccc2)sc1/C=C1\C=Nc2ncccc21 | -1.3% (active) and -1.44% (active)
33 | COc1ccc(CCN(C)CCCC(C#N)(c2ccc(OC)c(OC)c2)C(C)C)cc1OC (stereo not given) | 106% (inactive) and 97% (inactive) and 101% (inactive)
34 | COC(=O)c1cnn2c1n[n+]([O-])c1ccccc12 | 72.4% [100 µM] (inactive) and -65.7% [100 µM] (active)
35 | Cc1cccc(/C=C\C(=O)c2ccc(Cl)cc2)c1 | 96.8% (inactive) and 103% (inactive)
36 | Cc1ccc(/C=N/Nc2nc3ccccc3s2)s1 | 45% [100 µM] (inactive) and 40.5% [100 µM] (inactive)
37 | Cn1c(=O)n(-c2ccc(C(C)(C)C#N)cc2)c2c3cc(-c4cnc5ccccc5c4)ccc3ncc21 | -18.9% (active) and -20.3% (active)
38 | Clc1nc(Oc2ccccc2)nc(-c2cn(-c3ccccc3)c3ccccc23)n1 | 80.7% (inactive)
39 | Nc1ccccc1SC1CC(=O)N(c2cccc3ccccc23)C1=O (stereo not given) | 82.6% (inactive)

same assay, conditions: 50 µM

Row | SMILES | growth
40 | CC1(C)OB(c2ccc(Cn3cc(F)c(=O)[nH]c3=O)cc2)OC1(C)C | 29.1% (inactive)

Source: PubChem BioAssay (NCI)
